PubChem BioAssay (NCI)
The panel holds about 79,000 compounds, 15% with a hit somewhere; the sample as a whole holds those more often. Activity calls are given as the source filed them. Cut-off read from the data, not from the text of the source: active = growth inhibition above about 70%; inactive = the rest.

Legend:
[1] = NCI Yeast Anticancer Drug Screen. Data for the rad50 strain (AID 155);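 note: 0% = growth of vehicle-only cultures of the same strain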; settings: S. cerevisiae rad50 strain growth inhibition; at 50.0 µM; stronger effect = higher value
How it was run: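 Compounds were tested on a yeast strain with an engineered DNA damage repair alteration; the reported value is growth inhibition normalised to vehicle treatment.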

[2] = NCI Yeast Anticancer Drug Screen. Data for the mec2-1 strain (AID 157); settings: S. cerevisiae mec2-1 strain, at 50.0 µM, stronger effect = higher value
How it was run: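 Vehicle-treated cultures served as reference for growth inhibition of compound-exposed mec2-1 yeast.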

[3] = NCI Yeast Anticancer Drug Screen. Data for the sgs1 mgt1 strain (AID 161);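 note: 0% = growth of cultures given vehicle only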; settings: S. cerevisiae sgs1 mgt1 strain, at 50.0 µM, stronger effect = higher value
How it was run: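 Mutant yeast exposed to compound; growth scored against vehicle-only wells.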

[4] = NCI Yeast Anticancer Drug Screen. Data for the cln2 rad14 strain (AID 165);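 note: 0% = growth equal to vehicle treated cultures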; settings: S. cerevisiae cln2 rad14 strain, at 50.0 µM, stronger effect = higher value
How it was run: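 Each compound was tested on cln2 rad14 yeast. Inhibition of growth was calculated against vehicle-exposed controls.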

[5] = NCI Yeast Anticancer Drug Screen. Data for the bub3 strain (AID 167); settings: S. cerevisiae bub3 mutant strain, at 50.0 µM, stronger effect = higher value
How it was run: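 Growth of a checkpoint-deficient yeast mutant is measured after compound exposure. Values represent inhibition relative to vehicle.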

[6] = NCI Yeast Anticancer Drug Screen. Data for the mlh1 rad18 strain (AID 175); settings: S. cerevisiae mlh1 rad18 strain growth inhibition; at 50.0 µM; stronger effect = higher value
How it was run: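 Vehicle-treated cultures served as the reference for growth inhibition in a yeast strain carrying DNA damage repair alterations exposed to each compound.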

Measured: growth inhibition

Cc1ccc([N+](=O)[O-])cc1NC(=O)C(=O)Cc1cc(=O)oc2cc(O)ccc12
inactive: [1] -4.85% | [2] -22.9% | [3] -28.3% | [4] 23.9% | [5] -16.1% | [6] -6.25%

Cc1ccc2ccc(C)nc2c1
inactive: [1] 15.8% | [2] -23.7% | [3] -5.85% | [4] 7.15% | [5] 18.2% | [6] -22.9%

COC1=CC(O)(CC(N)=O)c2ccccc2C1=O (configuration not stated)
inactive: [1] -5.3% | [2] -8.65% | [3] 10.6% | [4] -11.4% | [5] -23.9% | [6] 4.85%

NS(=O)(=O)c1nc(S(=O)(=O)O)c2[nH]cnc2n1
inactive: [1] 3.7% | [2] -0.35% | [3] -6.75% | [4] -4.2% | [5] -45.3% | [6] 14.2%

CCCN(CCC)NC(=O)c1ccc(N=NN(C)C)cc1
inactive: [1] 0.15% | [2] 32.8% | [3] 8.4% | [4] -5.3% | [5] 39.9% | [6] 21%

COc1ccccc1Br
inactive: [1] -3.55% | [2] 0.85% | [3] -2% | [4] -15.3% | [5] -32.1% | [6] -4%

COC(=O)c1c(C)cc(OC)c(C/C=C(\C)CCCc2coc(C=C(C)C)c2)c1OC
inactive: [1] 21% | [2] 6.55% | [3] 19% | [4] 11.9% | [5] 12.4% | [6] 25%

COc1cc(-c2ccc(NC(=O)N3CC3)c(OC)c2)ccc1NC(=O)N1CC1
inactive: [1] 8.8% | [2] -2.5% | [3] 8.3% | [4] 19.4% | [5] -0.4% | [6] 10.7%

S=C(NCN1CCCCC1)NCN1CCCCC1
inactive: [1] 9.55% | [2] 9.1% | [3] 4.95% | [4] -50.1% | [5] 23.8% | [6] 33.5%

O=C1CSC(=S)N1Nc1ccccc1
inactive: [1] 2.45% | [2] -22.2% | [3] 22.2% | [4] 3.15% | [5] -15.8% | [6] -10.1%

O=C1c2ccccc2C(=O)N1CNc1cccc(NCN2C(=O)c3ccccc3C2=O)c1
inactive: [1] -3.9% | [2] -11.7% | [3] -9.75% | [4] 16.1% | [5] 1.2% | [6] -2.15%

Cn1cnc([N+](=O)[O-])c1Sc1ccccc1N
inactive: [1] -7.3% | [2] -4.15% | [3] 0.45% | [4] 18.6% | [5] -15.7% | [6] -2.5%

Cc1ccc(NC(=O)CC/C(CC(=O)C(C)(C)C)=N/NC(=O)C(N)=O)cc1C
inactive: [1] -2.75% | [2] -9.95% | [3] 10.5% | [4] 10.6% | [5] 8.55% | [6] 5.1%

O=S(=O)(c1ccccc1)N1CCCCN(S(=O)(=O)c2ccccc2)COC1
inactive: [1] 5.25% | [2] -7.45% | [3] -1.65% | [4] -9.85% | [5] -7.45% | [6] -5.35%

COc1cccc(/C=C\c2ccc(O)cc2)c1
active: [1] 87% | [2] 91% | [3] 92% | [4] 92% | [5] 91.2% | [6] 91.5%

NC(c1ccccc1)(c1ccccc1)c1ccccc1
inactive: [1] 20.1% | [2] 2.9% | [3] 43.9% | [4] -9.8% | [5] 19.4% | [6] 11%

Cc1c(C(C)C(=O)O)c2ccccc2n1C (configuration not stated)
inactive: [1] 39% | [2] 12.9% | [3] 31.9% | [4] 33.1% | [5] 56.8% | [6] 45.1%

CC(=O)NCCc1ccc(OC(C)=O)c(OC(C)=O)c1
inactive: [1] 0.15% | [2] -10.6% | [3] 26.2% | [4] 6.45% | [5] 23.4% | [6] 16.1%

CCCC/C=C/C1C=CC(CCCCCCCC(=O)OCC)C(C(=O)OCC)C1 (configuration not stated) (tested in a mixture with another compound)
inactive: [1] 21% | [2] 8.75% | [3] 20% | [4] 17.4% | [5] 2.2% | [6] -13.4%

Cc1cc(-c2ccc([NH2+][B-](F)(F)F)c(C)c2)ccc1[NH2+][B-](F)(F)F
inactive: [1] -9.15% | [2] -3.15% | [3] -11.6% | [4] -58.6% | [5] 3.45% | [6] -11.2%

COC(=O)c1nc(N)nc(C(=O)OC)c1C(=O)c1ccc2ccccc2c1
inactive: [1] -4.75% | [2] -13% | [3] 10.8% | [4] -2.8% | [5] 3.9% | [6] 9.4%

CC(C#N)OCCO (configuration not stated)
inactive: [1] 9.3% | [2] -2.3% | [3] 7.85% | [4] -1.85% | [5] -6.7% | [6] 5.15%

Clc1ccccc1-n1cccc1/C=N\N=C/c1cccn1-c1ccccc1Cl
inactive: [1] 0.15% | [2] 1.7% | [3] -6.1% | [4] -53.7% | [5] -1.8% | [6] -8%

CCCCCCC(C)C(=O)Nc1ccccc1 (configuration not stated)
inactive: [1] 16.7% | [2] -11.8% | [3] 10.7% | [4] 2.75% | [5] -2.95% | [6] -17.1%

CCN(CC)c1nc(Cl)nc(C(N)=O)c1N
inactive: [1] 4.85% | [2] -8.25% | [3] -10.4% | [4] -16.1% | [5] -1.2% | [6] -10.4%

N#CCc1ccc(/C(C#N)=C2/OC(=N)C(c3ccc(CC#N)cc3)C2=O)cc1 (configuration not stated)
inactive: [1] -10.3% | [2] 2.65% | [3] -5.45% | [4] -21.6% | [5] -20.7% | [6] -16.4%

C/C(O)=C(/N=Nc1ccc(-c2nc3ccc(C)c(S(=O)(=O)O)c3s2)cc1)C(=O)Nc1ccccc1
inactive: [1] 12.7% | [2] -22.5% | [3] 21.2% | [4] 16% | [5] 19.9% | [6] 26.9%

Cc1nc(C)c(N2CCN(S(N)(=O)=O)CC2)c(=O)[nH]1
inactive: [1] -70.3% | [2] -26.9% | [3] -30.8% | [4] 6.6% | [5] 3.4% | [6] -21.8%

CCN(CCOC(=O)Nc1ccc(Cl)cc1)C(=O)Nc1ccc(Cl)cc1
inactive: [1] -1.75% | [2] -36.8% | [3] 16.4% | [4] 2.8% | [5] -8.55% | [6] -18.2%

O=C(O)C1=NN(c2ccc(S(=O)(=O)O)cc2)C(=O)C1N=Nc1ccc(S(=O)(=O)O)cc1 (configuration not stated)
inactive: [1] 7.3% | [2] -0.6% | [3] 17.1% | [4] 16.9% | [5] -1% | [6] 13%

Cn1ccc(=S)c2ccccc21
inactive: [1] 18.2% | [2] 1.25% | [3] 9.6% | [4] -56.1% | [5] -2.15% | [6] 19.5%

CCOc1ccc(N2C(=O)C(=O)C(C#N)(c3nc4ccccc4o3)C(=O)C2=O)cc1
inactive: [1] 9.25% | [2] 33.7% | [3] 5.95% | [4] 6% | [5] -0.7% | [6] 15.2%

COc1cc(OC)c(N=Nc2c(O)n(C)c(=O)n(C)c2=O)cc1Cl
inactive: [1] 6.45% | [2] -17.8% | [3] 14.6% | [4] 3.85% | [5] 10.6% | [6] 1%

CCOC(=O)C(CCC#N)(NC(C)=O)C(=O)OCC
inactive: [1] 1.4% | [2] -2.35% | [3] 7.4% | [4] -25.3% | [5] 1.7% | [6] -20.9%

COc1ccc(C2Nc3cc(Cl)ccc3NC3=C2C(=O)CC(C)(C)C3)cc1 (configuration not stated)
inactive: [1] 52.5% | [2] 30.9% | [3] 41.2% | [4] 28.6% | [5] 40.3% | [6] 54.3%

OCCSCc1cc2c(cc1Br)OCO2
inactive: [1] -29.5% | [2] -2% | [3] -11.8% | [4] 19.8% | [5] 12.4% | [6] 2.15%

CCCC1CCCCC1O (configuration not stated)
inactive: [1] -9.55% | [2] -38.8% | [3] -24.4% | [4] 7.15% | [5] -24.2% | [6] -6.95%

O=C1CC(C2OCOC3COCOC32)CC(=O)N1 (configuration not stated)
inactive: [1] 4.15% | [2] -5.1% | [3] -7.15% | [4] 2.3% | [5] -12.8% | [6] -1.65%

O=c1cc(-c2cccnc2)oc2ccc(Cl)cc12
inactive: [1] 59.8% | [2] -2.8% | [3] 7.7% | [4] -33.9% | [5] 11.2% | [6] 5.85%

O=C(CCN1C(=O)c2ccccc2C1=O)NCS(=O)(=O)O
inactive: [1] -11.8% | [2] -4.7% | [3] -11.1% | [4] -47.5% | [5] 16.2% | [6] -17.5%

COC(=N)c1ncn(Cc2ccccc2)c1N
inactive: [1] -21.6% | [2] -28.6% | [3] -11.9% | [4] -24.4% | [5] -7.35% | [6] -37.3%

C/C(=N\N)C1C(=O)c2ccccc2C1=O
inactive: [1] 6.1% | [2] 5.05% | [3] 13.7% | [4] 20.8% | [5] 8.8% | [6] 11.3%
